DAX1 inh-1 – DAX1 (NR0B1) inhibitors on StAR promoter, primary screen, cell-based, luminescence, SF-1 (NR5A1), full-length DAX-1. hit rate 1.1% among 370,000. inhibition, % at 6.8 µM. HEK293T StAR-luciferase reporter, SF-1/DAX-1 repression relief;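 active means inhibition above the mean over all tested compounds plus 3 SD, cut at about 3.6% in these data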;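 further: 0% = DAX-1 cells with DMSO and 100% = cells lacking DAX-1 with DMSO; higher inhibition means more luminescence from relief of DAX-1 repression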
hcDAF-12 act – H. contortus DAF-12 nuclear receptor activators, primary screen, cell-based, luminescence, HEK293, lit1-tk-luc reporter. HEK293 hcDAF-12 lit1-tk-luc reporter; 0% DMSO, 100% Δ7-dafachronic acid. activation, % at 6.8 µM. hit rate 1.4% among 370,000. AID 652067, 2013;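 active means activation above the mean of all tested compounds plus 3 SD, cut at about 5.5% in these data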;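 further: 100% = response to 3 µM Δ7-dafachronic acid high control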
hgDAF-12 ag – H. glycines DAF-12 receptor agonists, primary screen, cell-based, luminescence, HEK293, GAL4 fusion, UAS-luciferase; HEK293 GAL4-hgDAF12 UAS-luciferase reporter, agonist luminescence; normalized to butyrate control; activation, % at 6.8 µM; Nuclear hormone receptor DAF-12 (Heterodera glycines), GAL4 fusion; AID 687014, 2013; hit rate 1.8% among 370,000;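 active means activation above a cutoff set at the mean of all screened compounds plus 3 SD, cut at about 10% in these data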;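 further: 0% = DMSO wells and 100% = sodium butyrate wells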
DAX1 inh-2 – DAX1 (NR0B1) inhibitors, primary screen, cell-based, HEK293, Gal4-DAX1, luciferase luminescence | HEK293 Gal4-DAX1 luciferase reporter | Nuclear receptor subfamily 0 group B member 1 (Homo sapiens), P51843 | hit rate 0.99% among 340,000 | inhibition, % at 6.75 µM;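 active means inhibition above the mean over all tested compounds plus 3 SD, cut at about 4.2% in these data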;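 further: 0% = DAX1-transfected cells with DMSO and 100% = empty-vector control cells with DMSO; inhibition shows as a rise in luminescence from relieved DAX1 repression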
Target sequence (P51843 207-470 limits assumed): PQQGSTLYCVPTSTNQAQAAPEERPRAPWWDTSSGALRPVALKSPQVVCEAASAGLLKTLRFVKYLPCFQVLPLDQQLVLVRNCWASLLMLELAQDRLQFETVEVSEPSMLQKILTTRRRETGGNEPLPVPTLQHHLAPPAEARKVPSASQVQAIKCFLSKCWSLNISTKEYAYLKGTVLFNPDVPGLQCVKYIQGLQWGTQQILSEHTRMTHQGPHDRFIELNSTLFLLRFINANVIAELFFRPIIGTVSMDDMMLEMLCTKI
ssDAF12 agonist – S. stercoralis DAF-12 nuclear receptor activators, primary screen, cell-based, luminescence, HEK293, GRIP1 co-expression, lit1-tk-luc. Nuclear hormone receptor DAF-12 (Strongyloides stercoralis). HEK293 ssDAF-12/GRIP1 lit1-tk-luc reporter; % of 3 µM dafachronic acid response. activation, % at 6.8 µM. hit rate 1% among 370,000. AID 652126, 2013;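 active means activation above the mean over all tested compounds plus 3 SD, cut at about 0.9% in these data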;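 further: 0% = DMSO-only wells and 100% = 3 µM delta7-dafachronic acid wells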
Starred values were filed as active, the others as inactive. Rows were chosen to be rich in hits. Some 4.1% of all compounds tested hit in one or more screens of this group.

Screening CCCCOc1ccc(-c2[nH]ncc2C=O)cc1 returned DAX1 inh-1 1.1, hcDAF-12 act 3.6, hgDAF-12 ag 12.9*, DAX1 inh-2 5.1* and ssDAF12 agonist 0.1.
O=C(COC(=O)c1cccc(-n2cnnn2)c1)Nc1c(Cl)cccc1C(F)(F)F was read as DAX1 inh-1 3.9*, hcDAF-12 act -0.8, hgDAF-12 ag -1.9, DAX1 inh-2 0.3 and ssDAF12 agonist -0.9.
For Cc1ccc(-c2cc3nc(NCCc4ccncc4)n(C)c(=O)c3s2)cc1 the results were DAX1 inh-1 4.0*, hcDAF-12 act 1.4, hgDAF-12 ag 10.1 and ssDAF12 agonist -0.5.
For O=c1cc(-c2ccccc2)oc2ccc(Cl)cc12 the results were DAX1 inh-1 3.9*, hcDAF-12 act 3.4, hgDAF-12 ag 8.5, DAX1 inh-2 3.0 and ssDAF12 agonist -1.1.
Screening O=C(Cn1nc(-c2ccccc2)ccc1=O)NCCc1ccc(F)cc1 returned DAX1 inh-1 -1.1, hcDAF-12 act -0.1, hgDAF-12 ag 0.1 and ssDAF12 agonist -1.4.
Screening NC(=O)CCN1CCCCC1 returned DAX1 inh-1 0.4, hcDAF-12 act 0.9, hgDAF-12 ag -0.1, DAX1 inh-2 4.5* and ssDAF12 agonist -1.8.
`C[C@H](O)[C@@H]1C(=O)N2CCc3c([nH]c4c(-c5ccc6c(c5)OCO6)cccc34)[C@@H]2C[C@@H]1N(C)C(=O)c1ccccc1F` gave DAX1 inh-1 -2.0, hcDAF-12 act -4.5, hgDAF-12 ag 1.8 and ssDAF12 agonist -1.0.
CSc1ccccc1NC(=O)c1cc(C)on1 was read as DAX1 inh-1 0.3, hcDAF-12 act -0.2, hgDAF-12 ag 0.5, DAX1 inh-2 -0.5 and ssDAF12 agonist -1.4.
COC(=O)c1nc(-c2ccccc2)oc1N(C)C was read as DAX1 inh-1 0.0, hcDAF-12 act 0.0, hgDAF-12 ag -0.1, DAX1 inh-2 0.9 and ssDAF12 agonist -1.9.
`COC(=O)Cn1c(=NC(=O)C2CC2)sc2c(C)cc(C)cc21` gave DAX1 inh-1 0.3, hcDAF-12 act -1.0, hgDAF-12 ag 0.3, DAX1 inh-2 -1.0 and ssDAF12 agonist -1.3.
COc1cccc2oc3ccc(C#Cc4ccccn4)cc3c(=O)c12 was read as DAX1 inh-1 3.0, hcDAF-12 act 3.3, hgDAF-12 ag 11.0*, DAX1 inh-2 2.5 and ssDAF12 agonist -0.2.
`O=C(CCc1ccccc1-c1ccccc1CCNC(=O)c1cccc(F)c1)NCc1ccccc1` gave DAX1 inh-1 -1.6, hcDAF-12 act -3.7, hgDAF-12 ag 0.7 and ssDAF12 agonist -1.7.
On1c(-c2ccc(Cl)cc2)nc2ccccc21 was read as DAX1 inh-1 1.7, hcDAF-12 act 3.3, hgDAF-12 ag 11.4* and ssDAF12 agonist -0.3.
For Cn1c(=N)n(CC(=O)O)c2ccccc21 the results were DAX1 inh-1 -0.3, hcDAF-12 act 2.9, hgDAF-12 ag 0.8, DAX1 inh-2 1.1 and ssDAF12 agonist -1.1.
Screening CC(C)=CCN1CCN(Cc2c[nH]c3ccccc23)CC1CCO (stereo unspecified) returned DAX1 inh-1 -0.1, hcDAF-12 act 2.6, hgDAF-12 ag 3.5, DAX1 inh-2 0.2 and ssDAF12 agonist 0.9*.
`N#Cc1cccc(-c2ccccc2C(=O)NC2CCCCN(Cc3ccc(Cl)cc3)C2=O)c1` (stereo unspecified) gave DAX1 inh-1 -1.4, hcDAF-12 act -2.9, hgDAF-12 ag 0.2 and ssDAF12 agonist -2.1.
For Cn1nc(C(C)(C)C)cc1C(=O)NCC1CCN(C(=O)C(=O)c2cc3ccccc3o2)CC1 the results were DAX1 inh-1 -3.4, hcDAF-12 act -3.5, hgDAF-12 ag -2.7 and ssDAF12 agonist -1.9.

Source: PubChem (The Scripps Research Institute Molecular Screening Center)
